Legend:
Format in all cases: functional
[1] = biological target: Solute carrier family 2, facilitated glucose transporter member 1 (Homo sapiens) (UniProt P11166); assay: ST_JUDE_LEISH: Cytotoxicity at 2uM final concentration against transgenic Leishmania Mexicana promastigotes LmGLUT1 that are glucose transport deficient and complemented with the human glucose transporter GLUT1. Activity is measured by DNA content using SYBR green in vitro
[2] = biological target: Hexose transporter 1 (Plasmodium falciparum) (UniProt O97467); assay: ST_JUDE_LEISH: Cytotoxicity at 2uM final concentration against transgenic Leishmania Mexicana promastigotes LmPfHT that are glucose transport deficient and complemented with the Plasmodium falciparum hexose transporter. Activity is measured by DNA content using SYBR green in vitro
[3] = biological target: Glucose transporter (Leishmania mexicana) (UniProt O61059); assay: ST_JUDE_LEISH: Cytotoxicity at 2uM final concentration against transgenic Leishmania Mexicana promastigotes LmGT2 that are glucose transport deficient and complemented with the L. Mexicana glucose transporter 2. Activity is measured by DNA content using SYBR green in vitro

Chain of Solute carrier family 2, facilitated glucose transporter member 1 (Homo sapiens) (P11166 whole entry): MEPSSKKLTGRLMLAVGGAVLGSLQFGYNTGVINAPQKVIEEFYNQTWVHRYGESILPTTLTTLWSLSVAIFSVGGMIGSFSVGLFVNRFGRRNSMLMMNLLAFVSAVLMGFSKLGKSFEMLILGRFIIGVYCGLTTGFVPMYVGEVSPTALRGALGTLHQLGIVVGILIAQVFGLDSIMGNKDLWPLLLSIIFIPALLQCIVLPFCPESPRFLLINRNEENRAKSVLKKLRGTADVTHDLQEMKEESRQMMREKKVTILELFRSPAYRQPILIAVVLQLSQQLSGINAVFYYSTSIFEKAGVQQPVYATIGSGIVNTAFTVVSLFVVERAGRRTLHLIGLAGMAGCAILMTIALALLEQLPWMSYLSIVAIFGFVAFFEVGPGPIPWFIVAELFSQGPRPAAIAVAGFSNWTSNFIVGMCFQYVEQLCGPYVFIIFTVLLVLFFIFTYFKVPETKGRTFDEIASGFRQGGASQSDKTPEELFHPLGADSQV

Row | SMILES | inhibition [1] [%] | inhibition [2] [%] | inhibition [3] [%]
1 | COc1ccc(-c2cccc(NC(=O)c3cccc(F)c3)c2)cc1CN1CCCN(C)CC1 | 2.17 | 1.16 | -0.49
2 | COc1ccc2c(c1)CCN(CCN1CCC(CNC(=O)c3ccc(-c4ccc(C#N)cc4)cc3)CC1)C2 | -0.11 | 1.19 | 2.22
3 | CC(C)(C(=O)Nc1ccc(C2CCC(NCC3CC3)CC2)c(Cl)c1)c1ccc(C(F)(F)F)cc1 (centres undefined) | 0.29 | 0.31 | -0.91
4 | COc1ccc(-c2ccc(NC(=O)c3cccc(C#N)c3)cc2)cc1CN1CCCN(C)CC1 | 4.08 | 2.42 | -0.48
5 | CC1(C)N=C(N)N=C(NOCc2ccc(Cl)c(Cl)c2)N1 | 1.06 | 1.13 | 1.84
6 | CCCCC(CC)NC(=O)[C@H]1CNCCN1C(=O)CCCc1ccccc1 (some centres undefined) | 1.73 | 1.94 | -0.61
7 | N#Cc1ccc2c(c1)CN(C1CCC(NC(=O)/C=C/c3cc(C(F)(F)F)cc(C(F)(F)F)c3)CC1)CCC2 (centres undefined) | 1.63 | 1.36 | 0.57
8 | CC(=O)Nc1cccc(C(=O)Nc2ccc(-c3ccc(-c4nc5cccc(C)c5[nH]4)s3)cc2)c1 | -0.38 | 1.16 | 0.04
9 | CCCNC(=O)C1CCN(C(c2ccccc2)c2ccc(Cl)c(Cl)c2)CC1 (centres undefined) | 4.42 | 5.75 | 3
10 | N=c1n(CCN2CCCCC2)c2ccccc2n1CC(O)c1cccc(Br)c1 (centres undefined) | 3.65 | 4.03 | 3.65
11 | O=C(NCCCc1ccccc1)c1ccc(O)c(-c2cc(Cl)cc(Cl)c2)c1 | 4.73 | 4.32 | 3.61
12 | O=C(/C=C/c1ccc(Cl)c(Cl)c1)NCCCCCN1CCC(CCNC(=O)c2snnc2-c2ccccc2)CC1 | 0.24 | 4.7 | -0.16
13 | Cc1ccc(S(C)(=O)=O)cc1/C=C/C(=O)O | 9.4 | 8.46 | 10.4
14 | O=S(=O)(NCCN1CCCC1)c1cccc(-c2cccc(CNCCc3cccs3)c2)c1 | 11.7 | 12 | 8.7
15 | CN(C)Cc1ccc(CN2CCN(CCOc3ccc(-c4ccc(Cl)cc4)cc3)CC2)o1 | 22.7 | 13.8 | 19.2
16 | CN1CCN(c2ccnc3ccc(NC(=O)Cc4ccc(OCc5ccccc5)cc4)cc23)CC1 | 7.43 | 7.76 | 8.79
17 | COc1ccc(Br)cc1C1C2C(=O)N(c3ccc(Br)cc3)C(=O)C2C2(C(=O)O)CC(OCc3ccccc3)CN12 (centres undefined) | 12.4 | 12 | 10.2

Row | SMILES | inhibition [1] [%] | inhibition [2] [%] | inhibition [3] [%]
18 | c1ccc(N2CCN(c3cc(-c4cccnc4)nc(-c4ccncc4)n3)CC2)nc1 | 2.7 | 1.5 | 0.92
19 | NC1=NC(c2ccccc2)(c2ccccc2)C(=O)N1Cc1ccccc1Br | 7.09 | 4.75 | 6.62
20 | COc1ccc2nccc([C@@H](O)CN3CCC(NC(=O)Cn4nc(-c5ccc(C(F)(F)F)cc5)ccc4=O)CC3)c2c1 | 4.01 | 3.03 | 1.3
21 | CC1CCc2sc(-c3nnc(SC(C)C(=O)N4CCCC4)o3)cc2C1 (centres undefined) | 2.14 | 1.29 | -4.77
22 | CC(C)CNCc1cccc(-c2ccccc2CNC2CCN(Cc3ccccc3)CC2)c1 | 5.47 | 4.95 | 7.56
23 | COc1ccccc1-c1cccc(CNC2CCN(CC3Cn4c(=O)ccc5ccc(F)c3c54)CC2)c1 (centres undefined) | 15 | 31.3 | 54.7
24 | COc1ccc(-c2onc(C(F)(F)F)c2-c2ccc(Br)cc2)c(O)c1 | 2.09 | 2.27 | 1.56
25 | O=C(Cc1ccc(NC(=O)c2ccc(O)c(-c3ccc(Cl)c(Cl)c3)c2)cc1)NCc1cccc(C(F)(F)F)c1 | 2.33 | 2.65 | 1.16
26 | CCNCCCC(C)Nc1ccnc2cc(Cl)ccc12 (centres undefined) | -2.28 | -2.68 | -2.34
27 | CCOc1cc(C)ccc1C1CCN(CCCCNC(=O)c2ccc(-c3ccc(Cl)cn3)cc2)CC1 | 1.1 | -0.06 | -0.83
28 | C[C@H](NC(=O)c1c(CN2CCN(C(=O)C(C)(C)C)CC2)c(-c2cccs2)nc2ccccc12)C1CCCCC1 | 6.07 | 5.13 | 2.24
29 | Oc1cccc(/C=N/Nc2ccnc3cc(Cl)ccc23)c1 | 4.49 | 0.91 | 3.14
30 | Cc1noc(C)c1-c1ccc2c(Nc3ccccc3C(C)(C)C)c(C(=O)NC3CCCC3)cnc2c1 | 2.07 | 1.46 | -0.58
31 | Fc1cccc(Cl)c1-c1nc(NCCC(c2ccccc2)c2ccccc2)no1 | -0.45 | 0.05 | 1.11
32 | Fc1ccc(NC(S)=NN=Cc2ccccn2)cc1 | 4.22 | 2.09 | -1.91
33 | CC(Oc1ccc(Cl)cc1)C(=O)NCCC1CCN(CCCCCNC(=O)/C=C/c2ccc(Cl)c(Cl)c2)CC1 (centres undefined) | 2.73 | 1.37 | 0.04

Reference: ChEMBL document CHEMBL3433997, “St. Jude Leishmania screening dataset” (2016)
